Drawing on article PMC7862700, “An all-to-all approach to the identification of sequence-specific readers for epigenetic DNA modifications on cytosine”, this text covers binding signal for five sequences.

What all share (assay): DAPPL (digital affinity profiling via proximity ligation, sequencing); 10 mM Tris-HCl pH 7.5, 50 mM NaCl, 1 mM DTT, 4% glycerol, room temperature, 30 min; GST-TFs on glutathione beads, 16-mer random dsDNA library, 0.1% formaldehyde crosslink after washing; high values mean tight binding
The target of one test is HSF1 (Homo sapiens, UniProt Q00613 1-529). The following applies: protein: recombinant; tags: N-terminal GST; chain copies: 3; dsDNA, one strand shown. Summed up:
(§1)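 Human transcription factors were made in yeast as GST fusions, captured on glutathione beads and barcoded with DNA. With a tag-only sample included, the pool was incubated with 200 nmole of a random double-stranded 16-mer DNA library in Tris/NaCl/DTT/glycerol buffer at room temperature for 30 min, then crosslinked with 0.1% formaldehyde after washing, ligated by proximity, amplified and sequenced. For binding signal, each hexamer's read frequency for a factor is divided by its frequency for the tag-only sample.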

A further test has as its target T1, SPIC (Homo sapiens, UniProt Q8N5J4 1-248).
T1 sequence: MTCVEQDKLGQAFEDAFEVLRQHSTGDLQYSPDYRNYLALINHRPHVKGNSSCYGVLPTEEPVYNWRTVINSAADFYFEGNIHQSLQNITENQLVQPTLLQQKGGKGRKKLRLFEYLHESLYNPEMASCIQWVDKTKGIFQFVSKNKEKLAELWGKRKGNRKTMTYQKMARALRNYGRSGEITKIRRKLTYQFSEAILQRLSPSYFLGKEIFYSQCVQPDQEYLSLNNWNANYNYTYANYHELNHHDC
Particulars: protein: recombinant; tags: N-terminal GST; dsDNA, one strand shown. Summed up: as §1

For another test, the target named is T2, ELK4 (Homo sapiens, UniProt P28324-2 1-405).
T2 sequence: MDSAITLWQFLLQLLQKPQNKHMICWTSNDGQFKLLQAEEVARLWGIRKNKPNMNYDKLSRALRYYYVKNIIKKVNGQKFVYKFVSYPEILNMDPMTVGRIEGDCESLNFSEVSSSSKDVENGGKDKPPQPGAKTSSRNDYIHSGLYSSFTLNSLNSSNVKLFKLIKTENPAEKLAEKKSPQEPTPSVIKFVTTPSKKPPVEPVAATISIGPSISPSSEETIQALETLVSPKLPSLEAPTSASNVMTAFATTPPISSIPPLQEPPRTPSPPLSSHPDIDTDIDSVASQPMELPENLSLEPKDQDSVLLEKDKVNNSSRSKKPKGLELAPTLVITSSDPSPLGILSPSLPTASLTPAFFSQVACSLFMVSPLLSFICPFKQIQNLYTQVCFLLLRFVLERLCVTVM
The following applies: protein: recombinant; tags: N-terminal GST; dsDNA, one strand shown. Summed up: as §1

In the next test the target is T3, ETV2 (Homo sapiens, UniProt O00321 1-342).
T3 sequence: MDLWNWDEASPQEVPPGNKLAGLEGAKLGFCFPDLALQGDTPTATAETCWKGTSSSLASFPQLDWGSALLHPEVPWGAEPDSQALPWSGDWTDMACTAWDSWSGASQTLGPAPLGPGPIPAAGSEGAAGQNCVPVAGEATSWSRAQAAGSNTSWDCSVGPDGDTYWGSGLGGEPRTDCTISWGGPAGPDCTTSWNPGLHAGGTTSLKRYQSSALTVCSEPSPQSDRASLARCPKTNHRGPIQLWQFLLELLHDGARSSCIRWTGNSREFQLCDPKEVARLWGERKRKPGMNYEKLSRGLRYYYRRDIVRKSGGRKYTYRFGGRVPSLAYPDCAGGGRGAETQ
Particulars: protein: recombinant; tags: N-terminal GST; dsDNA, one strand shown. Summed up: as §1

HSF1, sequence (Q00613 whole entry, the tested form may be a part): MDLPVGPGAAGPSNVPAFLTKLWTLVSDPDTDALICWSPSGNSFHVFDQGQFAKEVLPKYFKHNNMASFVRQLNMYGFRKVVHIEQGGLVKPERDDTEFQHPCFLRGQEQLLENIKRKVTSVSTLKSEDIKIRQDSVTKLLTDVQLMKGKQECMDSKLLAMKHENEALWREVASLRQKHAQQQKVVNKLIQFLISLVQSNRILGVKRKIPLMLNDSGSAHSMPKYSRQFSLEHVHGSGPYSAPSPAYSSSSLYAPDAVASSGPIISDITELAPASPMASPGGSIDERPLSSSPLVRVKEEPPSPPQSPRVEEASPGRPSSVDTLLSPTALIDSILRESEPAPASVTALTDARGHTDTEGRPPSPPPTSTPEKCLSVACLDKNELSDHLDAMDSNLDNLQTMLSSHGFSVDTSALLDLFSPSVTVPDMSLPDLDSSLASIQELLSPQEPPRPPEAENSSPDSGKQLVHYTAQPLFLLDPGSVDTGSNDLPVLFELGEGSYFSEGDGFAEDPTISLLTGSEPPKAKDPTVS

On to GATCGA, for which the binding signal in the test with HSF1 was 1.07 fold enrichment (6-mer frequency, TF over GST control). As for GATGGA, the binding signal with HSF1 is 1.1 fold enrichment (6-mer frequency, TF over GST control); with SPIC, 1.22 fold enrichment (6-mer frequency, TF over GST control); with ELK4 it was 1.04 fold enrichment (6-mer frequency, TF over GST control); with ETV2, 1.02 fold enrichment (6-mer frequency, TF over GST control). With TCGAGG, the binding signal with HSF1 is 1.04 fold enrichment (6-mer frequency, TF over GST control). For the sequence AGGAAT, the binding signal with HSF1 is 1.01 fold enrichment (6-mer frequency, TF over GST control). Same read-out and setting: the result for CGAGTA reads 1.1 fold enrichment (6-mer frequency, TF over GST control).
